Experimental data reported in PubChem BioAssay.
“And” between values parts separate entries of the source, which are not always exact repeats. Identical values can stand only once. Records with an inconclusive call do not appear. For some assays here: Measured potencies and affinities stand elsewhere. The source made the active and inactive calls. Unless noted, the rule behind the calls is not given here.

How the values were obtained:
[1] = blockers of polyQ-driven CASP3 activation – cell-based (AID 1583); conditions: polyglutamine-induced caspase-3 activation, cell assay; stronger effect = higher value;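 tested at 10 µM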
[2] = yeast 75Q aggregation reduction – 75Q-TubU reporter (AID 1593); conditions: Yeast 75Q polyglutamine aggregation reporter
[3] = restoration of touch response, mutant HTT neurons – whole organism, C. elegans mechanosensory neurons, N-terminal huntingtin (AID 1599); conditions: C. elegans polyQ-huntingtin mechanosensory neurons, stronger effect = higher value
[4] = blockers of cytochrome c efflux from mitochondria – biochemical, purified mitochondria (AID 1603); conditions: stronger effect = lower value;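 note: mouse liver mitochondria challenged with calcium chloride; signal normalized to the plate average as 100%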
[5] = polyglutamine aggregate formation blockers (AID 1604); conditions: polyglutamine-induced protein aggregation inhibition assay; stronger effect = higher value; tested at 2.5 µM
[6] = glutamate transport activators, MN-1 cells, MN-1 cell line (AID 1612); conditions: MN-1 motor neuron cells, stronger effect = higher value;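 note: tested at 1 µM final; 0% = mean of DMSO vehicle wells on each plate; positive means more glutamate uptake than control and negative means less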
[7] = GFP-Q80 aggregate reduction, neuronal-like cells, cell-based, NGF-treated PC12, GFPQ80 (AID 1614); conditions: PC12 NGF-treated GFP-polyQ80 inclusion reduction;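 note: lower means fewer inclusions and 0 means no inclusions at all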
[8] = 75Q-TubH aggregate inhibition, S. cerevisiae, yeast (AID 1616); conditions: S. cerevisiae 75Q-TubH polyglutamine aggregation suppression; stronger effect = higher value
[9] = molecular target: ATP-dependent translocase ABCB1 (Homo sapiens) (UniProt P08183); experiment: P-glycoprotein substrate transport blockade – cell-based (AID 377; in the data active = fluorescence slope change above about 50%); conditions: MDR1-expressing cells, fluorescent substrate accumulation slope; stronger effect = higher value; concentration not given here
[10] = glutamate excitotoxicity neuroprotectants – cell-based, TUNEL DNA degradation staining, MNGlu (AID 1594); conditions: motor neurons, glutamate-induced death, at 1 µM, stronger effect = higher value
[11] = compounds altering viability of human ES cells (AID 493140); conditions: human embryonic stem cell survival screen; stronger effect = higher value;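 note: cells exposed to compounds for four days before counting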
[12] = rescue of PC12 cells from polyQ htt toxicity – LDH release (AID 1610); conditions: PC12 mutant huntingtin toxicity, final LDH at 4 uM, stronger effect = lower value
[13] = compounds altering circadian rhythm period length – cell-based, LOPAC library, luminescence reporter (AID 2774); conditions: circadian reporter cells, at 7 µM, actives lie on both sides;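 note: values are relative to mean of DMSO wells on each plate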
[14] = blockers of MitoPT in mitochondria (AID 1580); conditions: isolated mitochondria, permeability transition inhibition
[15] = molecular target: Huntingtin (Homo sapiens) (UniProt P42858); experiment: mutant huntingtin aggregation blockers – QA1, dose response (AID 1584); conditions: in vitro mutant huntingtin aggregation assay; confirmation test; at 10 µM; stronger effect = lower value
[16] = blockers of biotin-polyQ monomer incorporation into aggregates – biochemical, solid-phase synthetic aggregates, QA3 (AID 1585); conditions: polyQ aggregate elongation; EC50: measured here: elongation inhibition potency; inhibition: at 100 µM, stronger effect = higher value

Sequence of ATP-dependent translocase ABCB1 (Homo sapiens) (P08183 whole entry, looked up): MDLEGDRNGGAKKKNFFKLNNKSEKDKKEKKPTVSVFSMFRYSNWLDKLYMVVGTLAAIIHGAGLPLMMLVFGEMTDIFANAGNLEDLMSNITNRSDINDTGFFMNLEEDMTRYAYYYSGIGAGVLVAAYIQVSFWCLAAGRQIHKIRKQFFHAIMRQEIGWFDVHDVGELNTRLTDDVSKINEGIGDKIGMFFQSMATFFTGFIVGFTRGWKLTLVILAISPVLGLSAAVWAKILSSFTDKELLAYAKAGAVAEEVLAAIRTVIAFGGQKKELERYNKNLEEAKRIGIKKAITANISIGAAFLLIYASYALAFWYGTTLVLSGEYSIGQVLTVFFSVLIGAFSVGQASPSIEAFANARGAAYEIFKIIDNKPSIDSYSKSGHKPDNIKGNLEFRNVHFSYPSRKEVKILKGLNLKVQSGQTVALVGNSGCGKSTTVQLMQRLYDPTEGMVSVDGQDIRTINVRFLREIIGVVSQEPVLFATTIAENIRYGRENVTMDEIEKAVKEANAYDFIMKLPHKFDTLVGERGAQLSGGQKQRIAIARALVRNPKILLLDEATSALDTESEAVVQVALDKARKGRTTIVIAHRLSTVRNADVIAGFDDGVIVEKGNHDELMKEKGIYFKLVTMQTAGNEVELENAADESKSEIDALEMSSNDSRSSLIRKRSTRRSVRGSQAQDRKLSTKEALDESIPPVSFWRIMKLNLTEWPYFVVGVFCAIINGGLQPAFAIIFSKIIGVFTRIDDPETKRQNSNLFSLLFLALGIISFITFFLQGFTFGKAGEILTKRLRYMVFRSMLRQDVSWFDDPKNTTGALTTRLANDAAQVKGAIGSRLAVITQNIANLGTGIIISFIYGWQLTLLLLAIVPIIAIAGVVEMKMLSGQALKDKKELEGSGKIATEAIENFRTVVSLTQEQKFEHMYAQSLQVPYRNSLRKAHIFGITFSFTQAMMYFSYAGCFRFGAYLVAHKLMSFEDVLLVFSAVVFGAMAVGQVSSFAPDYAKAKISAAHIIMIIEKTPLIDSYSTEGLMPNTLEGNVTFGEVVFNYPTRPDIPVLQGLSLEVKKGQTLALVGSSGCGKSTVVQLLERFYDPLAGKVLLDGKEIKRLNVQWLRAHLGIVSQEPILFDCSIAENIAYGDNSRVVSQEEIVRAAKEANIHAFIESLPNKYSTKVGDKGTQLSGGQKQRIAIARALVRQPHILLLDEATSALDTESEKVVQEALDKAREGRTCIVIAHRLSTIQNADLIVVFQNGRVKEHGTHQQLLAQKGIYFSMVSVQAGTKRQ
Sequence of Huntingtin (Homo sapiens) (P42858 whole entry, looked up): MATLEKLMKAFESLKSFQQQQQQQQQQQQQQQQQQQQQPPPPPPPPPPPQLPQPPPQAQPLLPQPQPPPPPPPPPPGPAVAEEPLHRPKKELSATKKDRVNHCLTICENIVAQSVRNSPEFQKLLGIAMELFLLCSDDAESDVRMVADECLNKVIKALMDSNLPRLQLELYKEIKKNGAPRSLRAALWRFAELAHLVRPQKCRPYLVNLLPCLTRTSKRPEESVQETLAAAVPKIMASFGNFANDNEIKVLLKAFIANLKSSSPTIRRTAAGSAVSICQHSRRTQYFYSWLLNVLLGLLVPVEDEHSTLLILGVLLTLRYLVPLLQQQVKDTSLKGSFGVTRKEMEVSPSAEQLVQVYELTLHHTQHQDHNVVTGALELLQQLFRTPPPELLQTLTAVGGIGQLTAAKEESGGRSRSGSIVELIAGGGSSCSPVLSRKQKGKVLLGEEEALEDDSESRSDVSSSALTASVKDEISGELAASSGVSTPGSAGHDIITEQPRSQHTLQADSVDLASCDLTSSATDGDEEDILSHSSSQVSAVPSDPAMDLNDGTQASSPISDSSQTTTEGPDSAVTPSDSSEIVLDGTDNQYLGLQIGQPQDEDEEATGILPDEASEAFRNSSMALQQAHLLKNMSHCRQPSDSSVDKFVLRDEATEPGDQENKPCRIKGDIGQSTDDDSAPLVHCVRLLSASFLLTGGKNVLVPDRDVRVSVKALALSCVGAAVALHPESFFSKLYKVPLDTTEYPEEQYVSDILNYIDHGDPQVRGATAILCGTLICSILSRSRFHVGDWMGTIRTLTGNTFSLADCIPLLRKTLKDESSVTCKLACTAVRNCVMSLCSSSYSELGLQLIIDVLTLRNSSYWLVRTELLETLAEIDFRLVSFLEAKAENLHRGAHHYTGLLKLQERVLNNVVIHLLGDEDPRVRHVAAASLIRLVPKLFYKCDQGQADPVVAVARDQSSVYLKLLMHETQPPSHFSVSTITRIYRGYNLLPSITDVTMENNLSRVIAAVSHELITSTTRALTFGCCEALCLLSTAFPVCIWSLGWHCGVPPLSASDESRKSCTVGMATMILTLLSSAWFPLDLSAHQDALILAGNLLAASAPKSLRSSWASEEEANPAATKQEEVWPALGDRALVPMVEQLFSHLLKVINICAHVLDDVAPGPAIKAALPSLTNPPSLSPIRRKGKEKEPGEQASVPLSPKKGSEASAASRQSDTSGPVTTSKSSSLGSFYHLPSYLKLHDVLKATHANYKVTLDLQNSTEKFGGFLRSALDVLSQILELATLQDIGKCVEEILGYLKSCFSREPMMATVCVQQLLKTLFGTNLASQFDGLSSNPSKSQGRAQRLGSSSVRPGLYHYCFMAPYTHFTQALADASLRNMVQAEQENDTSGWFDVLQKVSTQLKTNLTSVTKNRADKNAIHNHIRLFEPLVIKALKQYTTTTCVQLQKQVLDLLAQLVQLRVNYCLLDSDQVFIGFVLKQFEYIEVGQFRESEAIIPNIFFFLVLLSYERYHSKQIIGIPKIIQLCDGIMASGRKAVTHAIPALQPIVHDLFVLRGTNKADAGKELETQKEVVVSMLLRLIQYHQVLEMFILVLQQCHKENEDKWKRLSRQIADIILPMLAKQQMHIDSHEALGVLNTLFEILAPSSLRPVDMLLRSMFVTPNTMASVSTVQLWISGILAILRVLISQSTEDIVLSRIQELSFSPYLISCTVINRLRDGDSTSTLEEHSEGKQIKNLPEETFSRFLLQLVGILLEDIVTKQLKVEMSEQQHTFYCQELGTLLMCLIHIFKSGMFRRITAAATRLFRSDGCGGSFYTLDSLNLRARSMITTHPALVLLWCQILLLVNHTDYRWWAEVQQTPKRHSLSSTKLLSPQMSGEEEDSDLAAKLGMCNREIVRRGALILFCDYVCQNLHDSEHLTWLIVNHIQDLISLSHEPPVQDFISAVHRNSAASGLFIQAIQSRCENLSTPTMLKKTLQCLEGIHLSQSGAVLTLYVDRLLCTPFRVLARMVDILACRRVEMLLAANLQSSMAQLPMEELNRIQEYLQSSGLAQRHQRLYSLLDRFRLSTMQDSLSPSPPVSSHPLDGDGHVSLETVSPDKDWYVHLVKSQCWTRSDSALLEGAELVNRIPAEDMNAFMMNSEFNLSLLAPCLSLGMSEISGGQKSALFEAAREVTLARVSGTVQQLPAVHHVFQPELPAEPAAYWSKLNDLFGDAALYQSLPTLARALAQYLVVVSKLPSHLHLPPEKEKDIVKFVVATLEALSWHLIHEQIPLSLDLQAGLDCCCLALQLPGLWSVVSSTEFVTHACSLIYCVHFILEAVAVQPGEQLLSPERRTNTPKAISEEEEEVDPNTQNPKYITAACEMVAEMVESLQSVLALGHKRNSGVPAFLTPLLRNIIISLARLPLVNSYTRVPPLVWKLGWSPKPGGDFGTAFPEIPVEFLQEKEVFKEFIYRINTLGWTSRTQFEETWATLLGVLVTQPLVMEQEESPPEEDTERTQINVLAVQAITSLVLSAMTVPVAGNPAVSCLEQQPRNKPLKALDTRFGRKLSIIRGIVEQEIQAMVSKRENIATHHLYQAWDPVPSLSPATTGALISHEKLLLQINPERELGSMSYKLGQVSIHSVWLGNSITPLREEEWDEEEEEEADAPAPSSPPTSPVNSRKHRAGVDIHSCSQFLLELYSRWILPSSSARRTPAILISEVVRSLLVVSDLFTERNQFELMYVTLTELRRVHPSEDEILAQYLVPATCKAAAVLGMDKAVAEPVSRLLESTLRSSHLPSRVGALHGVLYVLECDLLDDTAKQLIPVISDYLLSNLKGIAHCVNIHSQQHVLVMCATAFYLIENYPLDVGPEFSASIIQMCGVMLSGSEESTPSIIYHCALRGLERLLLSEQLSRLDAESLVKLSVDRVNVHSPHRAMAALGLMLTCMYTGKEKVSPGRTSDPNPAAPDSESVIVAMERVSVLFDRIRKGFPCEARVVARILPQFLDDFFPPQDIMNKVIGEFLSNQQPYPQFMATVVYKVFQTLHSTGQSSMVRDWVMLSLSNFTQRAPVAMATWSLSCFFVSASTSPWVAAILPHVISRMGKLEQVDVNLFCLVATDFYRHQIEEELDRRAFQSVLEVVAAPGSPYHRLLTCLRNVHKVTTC

Compound	inhibition [1]	score [2]	rescue above control [3]	cytochrome c release ratio [4]	inhibition of aggregation [5]	glutamate uptake change [6]	inclusion score [7]	aggregation suppression score [8]	fluorescence slope change [9]	protection [10]	survival [11]	normalised LDH release [12]	period change [13]	EC50 [14]	aggregation ratio [15]	EC50 [16] [µM]	inhibition [16]
CC1=C(C(=O)O)N2C(=O)[C@@H](NC(=O)[C@H](N)C3=CCC=CC3)[C@H]2SC1	-6.99%	1.49	19	0.86	74.7%	-0.28%	2	1.56									
OC[C@H]1O[C@@H](O[C@@H]2[C@@H](CO)O[C@](O)(CO)[C@H]2O)[C@H](O)[C@@H](O)[C@H]1O	-7.91%	1.23	-9.67	1.19	51.2%	8.9%	2	0.924									
CO[C@@H]1[C@@H](OC(N)=O)[C@@H](O)[C@H](Oc2ccc3c(O)c(NC(=O)c4ccc(O)c(CC=C(C)C)c4)c(=O)oc3c2C)OC1(C)C	-0.61%	1.59	-8.05	0.96	-73.2%	-19%	2	0.623									
Cc1nnc(NS(=O)(=O)c2ccc(N)cc2)s1	18.6%	1.23	-5.75	1.01	68.2%	17.5%	2	1.24	9.7% (inactive)	35% (active)	5.75 (inactive)						
CC(NCCC(c1ccccc1)c1ccccc1)c1ccccc1 (stereo not given)	36.8%	1.04	0	0.33	-3.7%	-8.71%		1.16	200% (active)		3.08 (inactive)	1.14					
CC(=O)NCCCCCC(=O)O	22.1%	1.42	-0.56	1.37	74.4%	-9.11%	2	1.24									
O=NN(CCCl)C(=O)NCCCl	-31.5%	0.3	5.39	0.91	72.2%	5.94%		0.185	11.5% (inactive)			0.621	0.115 h (inactive)				
Oc1c(Cl)cc(Cl)c(Cl)c1Cc1c(O)c(Cl)cc(Cl)c1Cl	5.38%	-1.67	-6.64	0.45	91.6%	-31.4%		-0.244				0.936		0.3 µM (active)			
O=C1c2c(O)cccc2Cc2cccc(O)c21	18.6%	1.5	0.38	0.41	37.9%	5.46%	2	1.2							0.75		
Nc1c(Br)cc(Br)cc1CNC1CCC(O)CC1 (stereo not given)	-21.8%	1.12	-1.56	1.08	54.5%	5.04%	2	1.15	57.2% (active)		4.58 (inactive)	0.856					
O=c1cc[nH]c(=S)[nH]1	2.52%	1.24	1.48	1.09	41.5%	7.71%	2	1.48									
OCc1ccccc1O	-8.47%	1.17	12.8	0.81	67.8%	16.3%	2	1.11									
Nc1nccs1	9.3%	1.44	-9.08	0.95	30.7%	28.6%	2	1.04									
CN(C)c1ccc(C(=C2C=CC(=[N+](C)C)C=C2)c2ccc(N(C)C)cc2)cc1	60.7%	-6.36	0	1.35	16.7%	-15.7%		-1.97				0.824					
CC(=O)Nc1ccc(S(=O)(=O)Nc2ccc([N+](=O)[O-])cc2)cc1	15.7%	1.4	-10.3	1.02	15.7%	20.4%	2	1.23				0.673					
CN1CCCN=C1COC(=O)C(O)(c1ccccc1)C1CCCCC1 (stereo not given)	21.6%	1.24	4.84	0.8	60.8%	10.4%	2	1.26									
NC(=O)N/N=C/c1ccc([N+](=O)[O-])o1	21.9%	1.11	14.1	1.45	74.9%	16.7%	2	0.831			16.2 (inactive)	0.973					
C=C1c2cccc(O)c2C(O)=C2C(=O)[C@]3(O)C(O)=C(C(N)=O)C(=O)[C@@H](N(C)C)[C@@H]3[C@@H](O)[C@H]12	-86.7%	0.99	0	0.49	29.5%	-2.5%	1	0.29			4.33 (inactive)					132	60% (active)
CCN(CC)C(=O)c1cccc(C)c1	9.84%	1.21	-4.11	1.07	28.8%	1.78%	2	1.01									
COc1cccc(OC)c1C(=O)N[C@@H]1C(=O)N2[C@@H]1SC(C)(C)[C@@H]2C(=O)O	11.5%	1.48	-12.3	0.93	45.9%	17.4%	2	1.05									
CCN(CC)CCNc1ccc(CO)c2sc3ccccc3c(=O)c12	2.1%	1.79	-7.32	1.54	91.6%	14.7%		0.977	-2.7% (inactive)		1.33 (inactive)	0.8				71	82.8% (active)
Cc1ccc(C(C)C)cc2c(C)ccc1-2	0.23%	-2.73	1.94	3.4	30.6%	4.08%		-1.39								57	73.4% (active)
Oc1cccc(O)c1	9.11%	1.66	3.39	0.9	60.3%	8.45%	2	1.13									
O=C(Nc1ccc([N+](=O)[O-])cc1Cl)c1cc(Cl)ccc1O	63.3%	1.5	-13	0.91	41.7%	-52.2%		0.882			1.67 (inactive)	-0.146	0.06 h (inactive)				
CC(=O)OCC(COC(C)=O)OC(C)=O	0.15%	1.44	-1.97	1.1	72.7%	-13.9%	2	1.25									

Compound	inhibition [1]	score [2]	rescue above control [3]	cytochrome c release ratio [4]	inhibition of aggregation [5]	glutamate uptake change [6]	inclusion score [7]	aggregation suppression score [8]	fluorescence slope change [9]	protection [10]	survival [11]	normalised LDH release [12]	period change [13]	EC50 [14]	aggregation ratio [15]	EC50 [16] [µM]	inhibition [16]
Oc1c(Cl)cc(Cl)cc1Sc1cc(Cl)cc(Cl)c1O	-9.02%	-0.24	9.15	0.74	-7.69%	-39%		0.0465				1.06		0.3 µM (active)			
C=Cc1c(C)c2cc3[nH]c(cc4nc(cc5nc(cc1[nH]2)C(C)=C5CCC(=O)O)C(CCC(=O)O)=C4C)c(C)c3C=C	39.5%	0.75		1.37	77.5%	5.14%		0.995					-0.02 h (inactive)		0.595	106	59% (active)
CO[C@@]1(NC(=O)C(C(=O)O)c2ccc(O)cc2)C(=O)N2C(C(=O)O)=C(CSc3nnnn3C)CO[C@@H]21 (stereo not given in full)	10.7%	1.04	12.8	0.83	72.2%	0.13%	1	1.14	63.7% (active)		6.42 (inactive)					2	91.1% (active)
CN(C)/N=N/c1nc[nH]c1C(N)=O	17.5%	1.36	-5.12	0.99	9.26%	-11.4%	2	1.16									
C[N+](C)(C)CCOC(N)=O	19.3%	1.38	2.63	0.77	60.9%	-6.66%	2	1.67	12.8% (inactive)		4.67 (inactive)	0.399	0.05 h (inactive)				
NS(=O)(=O)c1cc2c(cc1Cl)NC(CSCc1ccccc1)=NS2(=O)=O	25.2%	1.43	-12.2	1.07	47.9%	-3.22%	2	1.51	78.4% (active)	57% (active)	3.08 (inactive)						
C[C@H]1c2cccc(O)c2C(O)=C2C(=O)[C@]3(O)C(O)=C(C(N)=O)C(=O)[C@@H](N(C)C)[C@@H]3[C@@H](O)[C@@H]21	-6.11%	0.83	0	0.35	64.1%	-7.42%	0.5	0.446				0.903	-0.14 h (inactive)				
Cc1cc(C2CCCCC2)n(O)c(=O)c1	60.9%	0.13	6.29	0.91	72.2%	-12%		0.0349			0.667 (inactive)	0.668					
Cc1ccc(C(=O)C(C)CN2CCCCC2)cc1 (stereo not given)	-24.9%	0.57	-2.41	0.96	37.2%	-0.03%	1.5	0.367				0.861					
O=C(O)c1ccc(S(=O)(=O)N(Cl)Cl)cc1	18.5%	1.25	8.13	0.74	56.3%	-1.46%	2	1.13									
CCOC(N)=O	-5.88%	1.23	-10	0.98	58.9%	-13.5%	2	1.21									
CCCCCC(C)N (stereo not given)	-8.68%	1.2	1.21	1.02	-9.09%	3.71%	2	0.962									
NC(=O)NC(=O)Cc1ccccc1	24.8%	1.34	-4.86	1.02	4.16%	-11.7%	2	1.17									
Nc1c2c(nc3ccccc13)CCCC2O (stereo not given)	19.1%	1.04	-4.39	0.96	59.1%	6.03%	2	0.587					0.15 h (inactive)				
CCCCCCCCCCCCCCCCCCOCC(O)CO (stereo not given)	-51.6%	1.03	2.94	1	34.7%	11.1%	2	0.825									
CC(=O)Oc1ccccc1C(=O)O	-10.2%	1.29	9.45	1.35	61.5%	9.8%	2	1.28					-0.135 h (inactive)				
NC(Cc1ccc(Cl)cc1)C(=O)O (stereo not given)	2.04%	1.27	22.3	0.79	83.3%	-15.1%	2	1.23					-0.015 h (inactive)				
CC(=O)N[C@@H](CS)C(=O)O	-21.7%	1.46	-1.36	1.05	79.6%	-3.8%	2	1.2					0.1 h (inactive)				
N[C@@H](CCC(=O)N[C@@H](CS)C(=O)NCC(=O)O)C(=O)O	17.6%	1.4	-4.11	0.98	45.5%	13.8%	2	1.61									
NC[C@H](O)c1ccc(O)c(O)c1	10.9%	1.61	-5.19	1.03	44.7%	21.3%	2	1.39					0.04 h (inactive)				
CC(=O)Nc1ccccc1	14.3% and 16.3%	1.29 and 1.35	-5.57 and 2.9	1.36 and 1.09	42.4% and 85.9%	3.38% and -12.1%	2	1.6 and 1.51									
O=C1OCCN1/N=C/c1ccc([N+](=O)[O-])o1	4.31%	0.66	4.89	1.17	27%	4.62%	2	0.223									
NC(=O)c1ccc([N+](=O)[O-])cc1Cl	5.22%	1.24	31.2	1.06	82.5%	19.4%	2	1.31									
Nc1ccc(C(=O)O)c(O)c1	-17.6%	1.08	7.16	1.48	88.8%	2.47%	2	1.24									
